Test results: PubChem BioAssay (Tox21)
“And” between values parts separate entries of the source, which are not always exact repeats. Equal entries are not always repeated. Records with an inconclusive call do not appear. A call without a number means that no potency is given here. Values without a mark were called inactive. The source made the active and inactive calls. Unless noted, the call rests on the fitted dose curve; in most records, active means well fitted curve in the direction sought with a large enough effect in the repeat runs; inconclusive means weak or mixed curves; inactive means no such curve, though single readings can be large; an effect the other way counts as inactive or inconclusive.

Columns and labels:
[1] = target: Luciferin 4-monooxygenase (Photinus pyralis) (UniProt P08659); experiment: qHTS assay to identify small molecule inhibitors of firefly luciferase (AID 1224835); further: nearly all actives have a fitted effect of over 25% in size; further: potency means the concentration at half of the fitted maximal effect
Luciferin 4-monooxygenase (Photinus pyralis), sequence (P08659 whole entry, looked up): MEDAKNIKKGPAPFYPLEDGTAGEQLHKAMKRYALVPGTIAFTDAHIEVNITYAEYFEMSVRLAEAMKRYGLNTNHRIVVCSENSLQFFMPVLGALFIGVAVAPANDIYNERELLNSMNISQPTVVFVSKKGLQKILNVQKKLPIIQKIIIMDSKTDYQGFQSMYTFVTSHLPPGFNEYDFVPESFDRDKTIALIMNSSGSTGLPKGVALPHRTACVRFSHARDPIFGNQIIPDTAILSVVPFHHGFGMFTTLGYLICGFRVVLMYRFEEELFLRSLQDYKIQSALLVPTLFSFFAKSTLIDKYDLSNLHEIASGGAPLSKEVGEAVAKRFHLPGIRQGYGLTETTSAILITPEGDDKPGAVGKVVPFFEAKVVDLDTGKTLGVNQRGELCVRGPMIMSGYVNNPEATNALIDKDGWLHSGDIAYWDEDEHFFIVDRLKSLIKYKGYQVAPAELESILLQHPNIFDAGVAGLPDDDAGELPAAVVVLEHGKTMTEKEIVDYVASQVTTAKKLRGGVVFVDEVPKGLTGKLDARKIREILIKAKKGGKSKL
Method in brief: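 Biochemical qHTS: compounds run as interplate titrations against purified firefly enzyme, with D-luciferin and ATP each at its KM concentration. Light output recorded by CCD imaging.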

[2] = qHTS assay to identify small molecule agonists of the constitutive androstane receptor (CAR) signaling pathway - cell viability counter screen (AID 1224836); further: nearly all actives have a fitted effect of over 45% in size; further: potency means the concentration at half of the fitted maximal effect
Method in brief: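 Double-stable HepG2 hepatoma cells (hCAR plus CYP2B6-2.2kb) are treated for 23 h at 37 C with test compounds in 15-point concentration series. PK11195 at 0.75 uM final is co-added. Cell viability is quantified by CellTiter-Fluor.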

[3] = qHTS assay to identify small molecule antagonists of the constitutive androstane receptor (CAR) signaling pathway - cell viability counter screen (AID 1224837); further: nearly all actives have a fitted effect of over 45% in size; further: potency means the concentration at half of the fitted maximal effect
Method in brief: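 Cells are seeded, rested 4 hr at 37 C/5% CO2, dosed with compound (15-point series) and 50 nM CITCO, incubated a further 23 hr, and then CellTiter-Fluor reagent is added before fluorescence is read. The line is HepG2 with stable hCAR and CYP2B6-2.2kb.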

[4] = target: Nuclear receptor subfamily 1 group I member 3 (Homo sapiens) (UniProt Q14994); experiment: qHTS assay to identify small molecule antagonists of the constitutive androstane receptor (CAR) signaling pathway (AID 1224838);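 further: HepG2 cells stably expressing hCAR with CYP2B6 luciferase reporter stimulated by CITCO; nearly all actives have a fitted effect of over 40% in size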; further: potency means the concentration at half of the fitted maximal effect
Nuclear receptor subfamily 1 group I member 3 (Homo sapiens), sequence (Q14994 whole entry, looked up): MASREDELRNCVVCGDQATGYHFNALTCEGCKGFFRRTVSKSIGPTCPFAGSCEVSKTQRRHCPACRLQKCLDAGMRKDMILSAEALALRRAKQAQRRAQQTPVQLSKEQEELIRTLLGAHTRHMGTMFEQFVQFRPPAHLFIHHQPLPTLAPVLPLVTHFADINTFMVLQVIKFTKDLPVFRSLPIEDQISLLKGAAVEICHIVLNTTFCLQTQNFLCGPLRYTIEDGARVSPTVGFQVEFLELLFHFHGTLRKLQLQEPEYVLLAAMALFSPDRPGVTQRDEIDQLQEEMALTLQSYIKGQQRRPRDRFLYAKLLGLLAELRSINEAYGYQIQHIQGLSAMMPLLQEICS
Method in brief: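 Luminescence from a CYP2B6-2.2kb promoter reporter in hCAR-expressing HepG2 cells reflects CAR signaling. Cells received compounds at 15 concentrations and 50 nM CITCO (final), then incubated 24 h at 37 C/5% CO2.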

[5] = qHTS assay to identify small molecule antagonists of the estrogen related receptor signaling pathway with the pleiotropic PPARgamma coactivator (PGC) from Tox21 10K library - cell viability counter screen (AID 1224840; active means well fitted cell-killing curve with a large enough effect in the repeat runs, not every such curve was filed as active; further: nearly all actives have a fitted effect of over 40% in size; further: potency means the concentration at half of the fitted maximal effect)
Method in brief: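 Cell viability is measured by CellTiter-Fluor fluorescence in PGC/ERR cells that receive compounds after a 6-hour attachment period and are then incubated 17.5 hours at 37 C.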

[6] = target: Thyrotropin receptor (Homo sapiens) (UniProt P16473); experiment: qHTS assay to identify small molecule agonists of the thyroid stimulating hormone receptor (TSHR) signaling pathway (AID 1224843; calls by dose curve; further: nearly all actives have a fitted effect of over 45% in size; further: potency means the concentration at half of the fitted maximal effect)
Thyrotropin receptor (Homo sapiens), sequence (P16473 whole entry, looked up): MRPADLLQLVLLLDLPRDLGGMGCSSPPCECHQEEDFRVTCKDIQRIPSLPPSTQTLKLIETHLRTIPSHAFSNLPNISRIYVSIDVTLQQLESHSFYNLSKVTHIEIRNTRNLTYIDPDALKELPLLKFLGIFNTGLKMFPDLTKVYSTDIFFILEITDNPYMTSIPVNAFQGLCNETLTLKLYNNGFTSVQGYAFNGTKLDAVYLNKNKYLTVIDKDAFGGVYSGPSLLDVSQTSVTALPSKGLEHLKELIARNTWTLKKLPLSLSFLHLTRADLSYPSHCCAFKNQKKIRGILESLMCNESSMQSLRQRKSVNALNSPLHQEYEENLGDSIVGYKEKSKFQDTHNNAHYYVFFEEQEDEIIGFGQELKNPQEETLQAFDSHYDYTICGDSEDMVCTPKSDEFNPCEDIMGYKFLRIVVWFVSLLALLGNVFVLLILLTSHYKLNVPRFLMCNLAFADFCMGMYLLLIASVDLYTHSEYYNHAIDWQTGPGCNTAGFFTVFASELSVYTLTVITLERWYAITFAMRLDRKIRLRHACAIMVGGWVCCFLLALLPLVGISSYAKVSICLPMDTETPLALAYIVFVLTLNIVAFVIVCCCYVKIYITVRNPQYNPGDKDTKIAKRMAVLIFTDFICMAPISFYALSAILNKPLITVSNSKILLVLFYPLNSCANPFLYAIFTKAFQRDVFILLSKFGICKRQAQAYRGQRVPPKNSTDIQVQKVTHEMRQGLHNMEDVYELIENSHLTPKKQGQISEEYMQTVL
Method in brief: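 HEK293/TSHR, 800 cells/well; cpd 30 min RT; add cAMP-d2 + anti-cAMP-cryptate, 1 h RT; fluorescence read on plate reader. 15-pt titration, n=3.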

[7] = qHTS assay to identify small molecule agonists of the hypoxia (HIF-1) signaling pathway - cell viability counter screen (AID 1224844; calls by dose curve; further: nearly all actives have a fitted effect of over 50% in size; further: potency means the concentration at half of the fitted maximal effect)
Method in brief: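 Viability counter screen: HRE-bla ME-180 cells plated 5 hrs before compound addition, treated 17 hrs at 37C and 5% CO2, then CellTiter-Glo added after the FRET reporter read; luminescence after 30 min.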

[8] = qHTS assay to identify small molecule antagonists of the estrogen related receptor signaling pathway with the pleiotropic PPARgamma coactivator (PGC) from Tox21 10K library (AID 1224841; call rule not given here; further: actives are mostly falling curves and most rising ones were filed inactive; nearly all actives have a fitted effect of over 50% in size; further: potency means the concentration at half of the fitted maximal effect)
Method in brief: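 Cells stably carrying the PGC/ERR reporter, seeded at 2,000 per well, received pin-transferred compounds 6 h post-plating. Exposure lasted 18 h at 37 C. Signal: One-Glo luminescence.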

[9] = qHTS assay to identify small molecule agonists of the estrogen related receptor signaling pathway with the pleiotropic PPARgamma coactivator (PGC) from Tox21 10K library (AID 1224842); further: nearly all actives have a fitted effect of over 15% in size
Method in brief: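 PGC/ERR reporter cell line, 2,000 cells per well, incubated 6 h at 37 C before 23 nL compound in DMSO was added. After 18 h at 37 C, One-Glo luminescence read following 30 min at room temperature.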

[10] = target: Nuclear receptor subfamily 1 group I member 3 (Homo sapiens) (UniProt Q14994); experiment: qHTS assay to identify small molecule agonists of the constitutive androstane receptor (CAR) signaling pathway (AID 1224839);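 further: HepG2 cells stably carrying human CAR and a CYP2B6 luciferase reporter; series mostly up to about 92 µM; nearly all actives have a fitted effect of over 15% in size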
Method in brief: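 Readout: firefly luciferase luminescence via ONE-Glo. System: HepG2 double-stable for hCAR and CYP2B6-2.2kb. Conditions: 15-point compound titration, PK11195 at 0.75 uM final, 24 h incubation.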

SMILES | Potency [1] | Potency [2] | Potency [3] | Potency [4] | Potency [5] | Potency [6] | Potency [7] | Potency [8] | Potency [9] | Potency [10]
CCN(CC)CCSC(=O)C(c1ccccc1)c1ccccc1 | inactive | inactive | inactive | inactive | inactive | inactive | inactive |  |  | 
CCCCN(C)C | inactive | inactive | inactive | inactive | inactive | inactive | inactive |  |  | 
COc1cc(C(=O)NS(=O)(=O)c2ccccc2C)ccc1Cc1cn(C)c2ccc(NC(=O)OC3CCCC3)cc12 | 27.5 µM (active) | inactive | inactive | inactive |  | inactive |  | inactive | inactive | 
CCCSS/C(CCO)=C(\C)N(C=O)Cc1cnc(C)nc1N | inactive | inactive | inactive |  | inactive | inactive | inactive |  |  | inactive
CCCCCCCCCCCCOC(=O)c1cc(O)c(O)c(O)c1 | inactive | 68.3 µM (active) | 68.3 µM (active) | 76.6 µM (active) | 30.5 µM (active) and 6.11 µM (active) | inactive | 48.8 µM (active) and 54.9 µM (active) |  |  | 
CCOC(=O)COc1ccc(C)cc1 | 63.3 µM (active) | inactive | inactive | inactive | inactive | inactive | inactive |  |  | 
CC1CCCNC1 (configuration not stated) | inactive | inactive | inactive |  | inactive | inactive |  |  |  | inactive
CC1=C(/C=C/C(C)=C/C=C/C(C)=C/C(=O)Nc2ccc(O)cc2)C(C)(C)CCC1 | inactive | 23.7 µM (active) | 29.8 µM (active) |  | 28 µM (active) and 13.3 µM (active) | 22.2 µM (active) and 11.9 µM (active) | 22.4 µM (active) and 19 µM (active) | 6.27 µM (active) | inactive | inactive
O[C@@H](c1cc(C(F)(F)F)nc2c(C(F)(F)F)cccc12)[C@H]1CCCCN1 | inactive | 29.8 µM (active) | 29.8 µM (active) |  |  | inactive |  | inactive | inactive | inactive
O=C(O)Cc1ccc(OCCNC[C@H](O)c2ccccc2)cc1 | inactive | inactive | inactive | inactive | inactive | inactive | inactive |  |  | 
CC(C)(C)C1=CC(=O)C=C(C(C)(C)C)C1=O | inactive | inactive | inactive | inactive | inactive | inactive | inactive |  |  | 
C/C=C/C=N/NC(=O)c1ccncc1 | inactive | inactive | inactive |  | inactive | inactive |  |  |  | inactive
Oc1ccc(-c2ccccc2)c(Cl)c1 | 39.9 µM (active) | inactive | inactive | inactive | inactive | inactive |  |  |  | 
Cc1cccc(Br)c1 | inactive | inactive | inactive | inactive |  | inactive |  |  |  | 
CC(C)(C)c1cc(CCC(=O)NCCCCCCNC(=O)CCc2cc(C(C)(C)C)c(O)c(C(C)(C)C)c2)cc(C(C)(C)C)c1O | inactive | inactive | inactive | 1.93 µM (active) | inactive | inactive | inactive |  |  | 
CCc1cccc(CC)c1N(COC)C(=O)CS(=O)(=O)O | inactive | inactive | inactive | inactive |  | inactive | inactive | inactive | inactive | 
OCCCc1cccnc1 | inactive | inactive | inactive | inactive | inactive | inactive | inactive |  |  | 
C[C@@H]1CC[C@H]2C(C)(C)[C@H]3C[C@@]12CC[C@@]3(C)O | inactive | inactive | inactive | inactive |  | 54.4 µM (active) | inactive | 54.4 µM (active) | inactive | 
CCc1c(Br)c(Br)c(Br)c(Br)c1Br | inactive | inactive | inactive | inactive | inactive |  | inactive |  | inactive | 
COc1cccc(CCc2ccccc2OCC(CN(C)C)OC(=O)CCC(=O)O)c1 (configuration not stated) | inactive | inactive | inactive | inactive |  | inactive | 19 µM (active) | inactive | inactive | 
CC(C)C(=O)OCc1ccccc1 | inactive | inactive | inactive | inactive | inactive | inactive | inactive |  |  | 
CCOC(=O)[C@@](C)(N)Cc1ccc(O)c(O)c1 | inactive | inactive | inactive | inactive |  | inactive |  | inactive | inactive | 
S=P(N1CC1)(N1CC1)N1CC1 | inactive | inactive | inactive |  | inactive | inactive |  | 5.74 µM (active) | inactive | inactive
CC(=O)OC1CCCCC1 | inactive | inactive | inactive |  | inactive | inactive | inactive |  | inactive | 
COc1nccnc1CC(C)C | inactive | inactive | inactive |  | inactive | inactive | inactive | inactive | inactive | 
